ALOX12 inh: inhibitors of human 12S-lipoxygenase ALOX12 | P18054 | purified 12hLO, xylenol orange hydroperoxide absorbance | 1.1% of 580,000 active | Potency, µM (doses to about 108 µM), for inactives: at the top dose activity change, negative = inhibition, most hits filed as inhibitors
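Purified human 12hLO (150 nM final) in 25 mM Hepes, 0.01% Triton X-100, pH 7.0 was preincubated 15 min at room temperature with compound. Then 40 uM arachidonic acid was added, 30 min. Hydroperoxide was read by Fe-XO absorbance ratio 573/405 nm.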
VDR inhibitor: vitamin D3 receptor (human) inhibition; P11473; VDR-SRC2-3 peptide fluorescence polarization, 2 h; Potency, µM, for inactives: max response, negative = inhibition, actives largely listed as inhibitors; 0.93% of 400,000 active; AID 504847
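Two reagent solutions held at 4 deg C in the dark were dispensed, compounds pinned at 23 nl, and the mixture incubated 2 h at room temperature. Read-out: fluorescence polarization of VDR–SRC2-3 peptide binding.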
Sfp PPTase inh: inhibitors of Bacillus subtilis Sfp phosphopantetheinyl transferase. 3.5% of 310,000 active. Q9F4F7. Potency, µM, for inactives: largest response in the series, negative = inhibition, most hits filed as inhibitors. AID 1490. Biochemical Sfp PPTase activity, qHTS;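 also: the enzyme is Sfp with the accession as filed and its product quenches rhodamine fluorescence; 0% = enzyme reaction without inhibitor and -100% = no enzyme wells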
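Buffer: 50 mM Hepes-Na pH 7.6, 10 mM MgCl2, 0.01% Nonidet P-40, 0.01% BSA. Enzyme 15 nM, pre-exposed to compound 15 min; substrates then added and fluorescence change tracked over 30 min.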
PLK1 PBD inh: inhibitors of human PLK1 polo-box domain binding | Plk1 PBD binding of FITC phosphopeptide, fluorescence polarization | Potency, µM, without a hit: max response, negative = inhibition, hits mostly inhibitors | 2.8% of 360,000 active | AID 720504; also: series mostly up to about 57 µM; nearly all actives have a fitted effect of over 65% in size
Target sequence (P53350 whole entry, looked up, the tested form may be a part): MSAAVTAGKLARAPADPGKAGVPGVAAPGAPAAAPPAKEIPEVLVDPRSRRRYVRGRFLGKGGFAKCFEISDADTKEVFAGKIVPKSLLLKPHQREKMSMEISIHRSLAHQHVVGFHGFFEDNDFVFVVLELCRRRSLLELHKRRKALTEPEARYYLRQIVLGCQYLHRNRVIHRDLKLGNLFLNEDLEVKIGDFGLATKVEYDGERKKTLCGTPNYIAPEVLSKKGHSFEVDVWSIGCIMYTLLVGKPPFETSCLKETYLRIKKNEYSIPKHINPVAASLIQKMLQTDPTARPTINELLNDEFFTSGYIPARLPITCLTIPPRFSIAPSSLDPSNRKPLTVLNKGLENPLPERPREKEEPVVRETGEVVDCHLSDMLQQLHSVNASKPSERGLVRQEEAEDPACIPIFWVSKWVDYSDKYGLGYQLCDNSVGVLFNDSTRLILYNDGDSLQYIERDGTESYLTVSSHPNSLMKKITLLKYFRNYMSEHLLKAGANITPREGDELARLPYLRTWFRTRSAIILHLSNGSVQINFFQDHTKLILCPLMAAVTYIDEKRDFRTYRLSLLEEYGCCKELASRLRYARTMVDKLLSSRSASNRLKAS
* = called active by the depositor; ? = inconclusive; / = not tested or not shown; [ ] = another dose, or the depositor's remark. Compounds with a hit are over-represented: about 4.2% of the library has one in this group of screens. Calls follow the shape of the dose curve; as a rule, active = well fitted curve in the direction sought with a large enough effect; inconclusive = small, poorly fitted or top-dose-only effect, or another doubt; inactive = no such curve, though single readings can be large; an effect the other way counts as inactive or inconclusive. Unless noted, % is scaled to controls: 0 for no effect and ±100 for the full control effect; potency is read from the fitted curve at half-maximal effect.

SMILES | ALOX12 inh | VDR inhibitor | Sfp PPTase inh | PLK1 PBD inh
CC(C)(C)c1ccc(OC(=O)Nc2ccc(O)c(C(=O)O)c2)cc1 | ? | -2.6% | 50.1µM* | -26.8%
CC(=O)OCc1ccc(C(=O)O)cc1 | -24.4% | / | / | /
CC1(C)CC(=O)C2=C(C1)N(Cc1ccco1)C(=O)C2(NC(=O)c1cccnc1)C(F)(F)F (stereo not given) | -20.4% | 2.6% | 22.4µM* | -9.7%
COc1ccc(/C=C2\SC(=S)N(CC(=O)N3CCN(C)CC3)C2=O)cc1 | 374.8% | 5.0% | -1.6% | -4.2%
O=C1c2ccccc2C(=O)N1CCCCCCc1ccccc1 | 19.1% | -8.9% | / | -2.7%
O=c1[nH][nH]c2c1[C@H](c1ccccc1)O[C@H](C1CCCCC1)C2 | -18.1% | / | / | 11.9µM*
CNC(=O)CN1CN(c2ccccc2)C2(CCN(C(=O)NC34CC5CC(CC(C5)C3)C4)CC2)C1=O | 33.9% | / | / | /
O=c1c(-c2cccs2)nc2ccccc2n1C(c1ccccn1)c1nc2ccccc2[nH]1 (stereo not given) | 39.8µM* | / | / | -1.3%
Cn1cc(C(=O)NCc2ccc(F)cc2)cn1 | 1.0% | 0.7% | 8.6% | 23.8µM*
COc1ccc(OC)c(/C=N/N=C2\SCC(=O)N2Cc2ccco2)c1 | -17.4% | 0.8% | 56.2µM* | -0.3%
CCOC(=O)CSc1nc(C)cc(C)c1C#N | 2.1% | -15.6% | 56.2µM* | ?
COc1cccc(CN(C)Cc2cc(=O)oc3cc(O)c(Cl)cc23)c1 | -15.5% | 13.9% | 79.4µM* | -3.7%
COc1ccc(S(=O)(=O)N(C(=O)c2ccncc2)c2ccc3oc(C)c(C(C)=O)c3c2)cc1 | ? | 13.3% | / | /
COc1ccc(C(O)c2nc3ccccc3n2C(C)C)cc1 (stereo not given) | 1.1% | ? | 6.8% | 23.8µM*
O=C(CN(Cc1ccco1)C(=O)Cn1nnc(-c2ccc(F)cc2)n1)NC1CCCC1 | -25.4% | -6.1% | 10.9% | -3.5%
O=C(CCn1ccn2nc3c(c2c1=O)CCCC3)Nc1cccc(Cl)c1F | 14.0% | / | / | /
C1CC1C(=NN=C(C1CC1)C1CC1)C1CC1 | 8.7% | 9.0% | / | -2.0%
Cc1[nH]n(-c2ccccc2)c(=O)c1/C=N/NC(=O)c1cccc(F)c1 | 35.5µM* | -2.0% | 1.1% | -5.6%
O=C(/C=C/c1ccc(Cl)cc1Cl)Nc1cccc(S(=O)(=O)NC2=NCCC2)c1 | 0.0% | ? | 12.8% | 16.8µM*
Cc1cccc(CNc2cc(-c3ccccc3C)ncn2)c1 | ? | ? | -25.3% | /
c1ccc(-c2nc(CSc3nnnn3-c3ccccc3)cs2)cc1 | ? | -13.0% | 4.6% | -5.1%
Cc1cc(C)c2nc(NCCCNC(=S)NCCCN(C)C)c(C#N)cc2c1 | ? | -2.7% | -17.1% | -9.5%
CN(C)CCCNc1ncnc2sc(-c3ccccc3)cc12 | ? | -20.9% | 56.2µM* | -7.3%
Cc1onc(-c2ccccc2)c1C(=O)N/N=C/c1c[nH]c2ccccc12 | -3.9% | 3.2% | -8.8% | 23.8µM*
CCCC1=Nc2cc(C(=O)N3CCCC3)ccc2Sc2ccc(C)cc21 | 43.0% | -21.8% | -12.9% | 26.7µM*
SMILES | ALOX12 inh | VDR inhibitor | Sfp PPTase inh | PLK1 PBD inh
FC(F)Sc1ccc(NC(=S)NCc2ccccc2)cc1 | ? | -10.7% | 17.2% | -4.6%
CCCCCNC(=O)Cc1csc2nc(C)c(-c3cc(C)n(-c4cccc(C)c4)n3)c(=O)n12 | 5.4% | / | / | /
Cc1cccc(OC(C)C(=O)Nc2nonc2-c2ccc(Br)cc2)c1C (stereo not given) | -6.4% | 25.1% | / | /
Cc1cc(C)n(-c2cccc(-c3nc(C4CCOC4)no3)c2)n1 (stereo not given) | 13.9% | / | / | /
COc1ccc(N2CCN(C(CNC(=O)C3CCCCC3)c3cccnc3)CC2)cc1 (stereo not given) | 0.0% | 30.4% | -0.7% | -7.7%
CCCCNC(=O)N(O)C1N(/N=C/c2ccccc2F)C(=S)SC1(C)C (stereo not given) | 30.2% | -5.7% | 8.7% | 3.4%
COc1cccc(NC(=O)CSc2nn3c(=O)c(C)nnc3s2)c1 | 20.8% | 14.0% | 18.3% | -1.4%
CC(NC(=O)C(C)N1CCN(Cc2ccccc2)CC1)c1ccccc1 (stereo not given) | -12.0% | -3.1% | -2.9% | -9.8%
CCc1ccc(CN/C=C/C(=O)c2ccc(Br)cc2)cc1 | 1.3% | -11.7% | 4.7% | 23.8µM*
COc1ccc(-c2nc3cnccn3c2NCCC(=O)Nc2ccc(C)cc2C)cc1 | -0.9% | / | / | /
CCCCCCCCCCCCCCCCOCCOCCOCCOCCOCCOCCOCCOCCOCCOCCOCCOCCOCCOCCOCCOCCOCCOCCOCCOCCO | / | 1.6% | 50.1µM* | /
CCCOc1ccc(N)cc1N | ? | ? | 44.7µM* | ?
CN1C(=O)c2ccc(NC(=O)CSc3ccccc3)cc2C1=O | 28.0% | -2.2% | 14.1% | -10.6%
CC(C)Oc1cccc2c1c(NC(=O)CCc1cc(=O)[nH]o1)nn2C | 6.0% | / | / | /
Cc1cc2cc(CNC(=O)c3ccco3)ccc2n1C | -15.4% | -8.6% | 79.4µM* | -8.9%
CCOc1cc(N2CCOCC2)c(OCC)cc1NC(=O)c1cnccn1 | -5.2% | -12.5% | / | -1.0%
O=C(/C=C/c1ccco1)Nc1cccnc1 | 0.0% | 5.0% | 25.1µM* | -9.7%
N#CC1=C(N)Oc2cc(O)ccc2C1c1ccc(Br)s1 (stereo not given) | 177.5% | -16.5% | 17.2% | 29.9µM*
CCCC(C)c1nnc(NC(=O)C2CCCO2)s1 (stereo not given) | ? | -17.5% | 12.6µM* | 29.9µM*
Fc1cccc(Cc2c(-c3ccccc3)nc3ccc(Br)cn23)c1 | 0.0% | / | / | -4.2%
Cc1[nH]c2ccccc2c1C(O)c1ccncc1 (stereo not given) | -5.0% | 9.1% | 21.1% | -11.9%
Fc1ccc(/C=C2\CCCC3=C2Nc2ncnn2C3c2ccc(F)cc2)cc1 (stereo not given) | 80.2% | ? | ? | 23.8µM*
CCOc1ccc(S(=O)(=O)N2CCOCC2)cc1NC(=O)CN1C(=O)NC(C)(C2CC2)C1=O (stereo not given) | ? | / | / | -1.9%
CCN(CC)S(=O)(=O)c1ccc(N2CCOCC2)c(NC(=S)NC(=O)c2ccco2)c1 | ? | ? | 20µM* | 23.8µM*
O=C(Nc1ccc2ccccc2c1)c1cccc2ccccc12 | 3.9% | 17.6% | / | -2.9%
O=[N+]([O-])c1ccc(/C=C/C2=NN(c3ccccc3)C(c3ccco3)C2)cc1 (stereo not given) | ? | 16.0% | 39.8µM* | 14.9%
Cc1ccc(-c2nc3cnccn3c2NCCC(=O)NCc2ccco2)cc1 | 50.1µM* | / | / | /
CCN(CC)S(=O)(=O)c1ccc(N2CCOCC2)c(NC(=O)COc2ccc(Cl)cc2)c1 | -5.7% | 18.7% | 8.6% | -5.4%
CC(C)(C)c1nc(CN2CCOCC2)cc(CN2CCOCC2)c1O | ? | -8.8% | 8.3% | 4.0%
S=C(Nc1ccccc1Oc1ccccc1)Nc1cccc(Cl)c1Cl | 35.5µM* | -27.9% | -27.5% | -20.4%

Screening results (PubChem BioAssay)
